Source: PubChem BioAssay (NCI)
Several values for one entry are separate records, joined by “and”; a condition that tells them apart may be missing. Equal entries are not always repeated. About 83,000 compounds went through this panel and 20% of them were active in at least one assay; those are over-represented in the sample as a whole.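 A percent growth of 40 corresponds to 60% growth inhibition; 0 means no net growth; -100 means all cells died. Active threshold: below 10.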 Some compounds were tested as several samples or in several runs, with calls that do not always agree. Activity calls are given as the source filed them.

Columns and labels:
Assay in all cases: NCI-60 one-dose screen, 48 h (100 = growth as untreated, 0 = no growth, -100 = all killed)
Conditions in all cases: 10 µM unless noted
[1] = system: NCI-H23 lung
[2] = system: NCI-H226 lung
[3] = system: NCI-H322M lung
[4] = system: HOP-62 NSCLC
[5] = system: NCI-H460 lung
[6] = system: HOP-92 NSCLC
[7] = system: NCI-H522 lung
[8] = system: A549/ATCC NSCLC
[9] = system: 786-0 renal
[10] = system: COLO 205 colon
[11] = system: DU-145 prostate
[12] = system: K-562 leukemia
[13] = system: MDA-MB-231 breast
[14] = system: RXF 393 renal
[15] = system: SF-268 CNS
[16] = system: SF-295 CNS
[17] = system: SF-539 CNS
[18] = system: UACC-257 melanoma
[19] = system: M14 melanoma
[20] = system: MALME-3M melanoma

| Structure (SMILES) | growth [1] | growth [2] | growth [3] | growth [4] | growth [5] | growth [6] | growth [7] | growth [8] | growth [9] | growth [10] | growth [11] | growth [12] | growth [13] | growth [14] | growth [15] | growth [16] | growth [17] | growth [18] | growth [19] | growth [20] |
| --- | --- | --- | --- | --- | --- | --- | --- | --- | --- | --- | --- | --- | --- | --- | --- | --- | --- | --- | --- | --- |
| CC(=O)c1ccc2c(c1)CCc1ccccc1-2 | 107% (inactive) | 94.7% (inactive) | 116% (inactive) | 88.5% (inactive) | 107% (inactive) | 95.3% (inactive) | 110% (inactive) | 91% (inactive) | 83.7% (inactive) | 110% (inactive) | 115% (inactive) | 115% (inactive) | 109% (inactive) | 97.4% (inactive) | 101% (inactive) | 94.2% (inactive) | 96.8% (inactive) | 98.2% (inactive) | 107% (inactive) |  |
| N#CCc1cccc2ccccc12 | 109% (inactive) | 100% (inactive) | 106% (inactive) | 109% (inactive) | 108% (inactive) | 87.2% (inactive) | 91.6% (inactive) | 103% (inactive) | 109% (inactive) |  | 123% (inactive) | 103% (inactive) | 103% (inactive) | 114% (inactive) | 116% (inactive) | 123% (inactive) | 101% (inactive) | 105% (inactive) | 109% (inactive) | 110% (inactive) |
| OC(c1cc(-c2ccc(C(F)(F)F)cc2)nc(C(F)(F)F)c1)C1CCCCN1 (centres undefined) | 23.4% (inactive) and -44.7% (active) and 62.5% (inactive) | -7.1% (active) and -6.47% (active) and 43.1% (inactive) | 48.2% (inactive) and 29.8% (inactive) and 70.3% (inactive) | -69.8% (active) and -89.1% (active) and 57.1% (inactive) | -77.9% (active) and -77.2% (active) and -47.9% (active) | -18.8% (active) and -58.7% (active) and 36.3% (inactive) | -67.2% (active) and -80.1% (active) and 9.35% (active) | -43% (active) and -44.5% (active) and 35.6% (inactive) | -48.8% (active) and -82.2% (active) and 27% (inactive) |  | -16.1% (active) and -94.1% (active) and 32.1% (inactive) | -47.5% (active) and -65.5% (active) and -27.9% (active) | -57.8% (active) and -85.1% (active) and -19% (active) | -94.4% (active) and -93% (active) and 39% (inactive) | -42.1% (active) and -39.4% (active) and 29.8% (inactive) | 188% (inactive) | -41.7% (active) and -76.5% (active) and 40.2% (inactive) | -68.6% (active) and 68.3% (inactive) and -8.76% (active) | -77% (active) and -84.3% (active) and -76.6% (active) | 22% (inactive) and -88.6% (active) and 60.1% (inactive) |
| Fc1ccc(NCCS)cc1 | 97.4% (inactive) | 104% (inactive) | 103% (inactive) | 99.6% (inactive) | 102% (inactive) | 103% (inactive) | 90% (inactive) | 92.7% (inactive) |  | 108% (inactive) | 107% (inactive) | 101% (inactive) | 102% (inactive) | 108% (inactive) | 102% (inactive) |  | 103% (inactive) | 102% (inactive) |  | 108% (inactive) |
| CC1(C)OC2C(COC(c3ccccc3)(c3ccccc3)c3ccccc3)OC(c3c[nH]c4c(N)ncnc34)C2O1 (centres undefined) | 62.9% (inactive) | 72.9% (inactive) | 71.3% (inactive) | 81.6% (inactive) | 41.1% (inactive) | 59.5% (inactive) | 55.9% (inactive) | 44.7% (inactive) | 62.8% (inactive) |  |  | 32.4% (inactive) | 75.7% (inactive) | 79% (inactive) | 57.4% (inactive) | 57.9% (inactive) | 90% (inactive) | 74.9% (inactive) | 52.5% (inactive) | 93.5% (inactive) |
| N#C/C(=N\Nc1ccc(Cl)cc1)C(=O)C1CC1 | 42.4% (inactive) | 69.9% (inactive) | 82.1% (inactive) | 41.9% (inactive) | 44.9% (inactive) | 20% (inactive) | 35.5% (inactive) | 40.9% (inactive) | 39.6% (inactive) |  | 74.4% (inactive) | 63.2% (inactive) |  | 84.9% (inactive) |  | 40.9% (inactive) | 59.7% (inactive) | 3.99% (active) | 52.2% (inactive) | 31.1% (inactive) |
| Oc1ccccc1N=Cc1ccccc1 | 64.2% (inactive) | 86.3% (inactive) | 87.5% (inactive) | 99.1% (inactive) | 94.4% (inactive) | 102% (inactive) | 81.1% (inactive) | 98.2% (inactive) |  | 125% (inactive) | 83.5% (inactive) | 48.6% (inactive) |  | 117% (inactive) | 89.9% (inactive) | 111% (inactive) | 108% (inactive) | 94.3% (inactive) | 87.6% (inactive) | 95.6% (inactive) |
| O=C1c2ccccc2Cc2cccc(Cl)c21 | 95.5% (inactive) | 94.6% (inactive) | 85.4% (inactive) | 98.8% (inactive) | 117% (inactive) | 110% (inactive) | 85.8% (inactive) | 91.7% (inactive) | 89.1% (inactive) |  |  | 91.5% (inactive) | 95.4% (inactive) | 89.7% (inactive) | 93% (inactive) | 90.9% (inactive) | 98.1% (inactive) | 104% (inactive) | 111% (inactive) | 94.2% (inactive) |
| O=C(CCl)N1c2ccccc2Sc2c1ccc1ccccc21 | 48.6% (inactive) | 68.1% (inactive) | 106% (inactive) | 90.6% (inactive) | 81.7% (inactive) | 64.6% (inactive) | -79.2% (active) | 95.2% (inactive) | 88.9% (inactive) |  | 93.9% (inactive) | 55.7% (inactive) | 76.4% (inactive) | 70.4% (inactive) | 70.4% (inactive) | 94.5% (inactive) | 84.7% (inactive) | 89.4% (inactive) | 61.1% (inactive) |  |
| COc1ccc(NC(=O)/C(=C/N2C(=O)/C(=C/c3ccc(OC)c(OC)c3)NC2=S)C(C)=O)cc1 | 64.5% (inactive) | 83.1% (inactive) | 71.1% (inactive) | 58.4% (inactive) | 65.6% (inactive) | 3.15% (active) | 46.8% (inactive) | 63.8% (inactive) | 99.2% (inactive) |  | 96.4% (inactive) |  | 73% (inactive) | 85.6% (inactive) | 78.3% (inactive) | 93.9% (inactive) | 85.1% (inactive) | 60% (inactive) |  |  |
